Source: PubChem
Most compounds without a hit are left out; they make up all but 5.2% or so of the library.
NRP1-CendR mod: alters CendR peptide binding to human NRP-1; O14786; FAM-RPARPAR peptide binding to NRP-1, fluorescence polarization; inhibition, % at 25 µM; 360,000 compounds, 0.85% hits;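 active = inhibition or corrected inhibition above about 18%, plus a signal ratio from 0.5 to 1.5, limit read from the data, passing the limit was not always enough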
PfM18AAP inh: PfM18AAP enzyme inhibition. recombinant PfM18AAP, H-Glu-NHMec fluorogenic cleavage. inhibition, % at 7.35 µM. 290,000 compounds, 1.2% hits. AID 1822;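 active = inhibition above the campaign mean inhibition over all tested compounds plus 3 SD, cut at about 28% in these data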
A3A deaminase: inhibitors of human APOBEC3A DNA deaminase; inhibition, % at 20 µM; recombinant A3A, FAM/TAMRA ssDNA deamination fluorescence; 330,000 compounds, 0.41% hits;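 active = at least 40% inhibition at 20 µM here, with at most 30% in a related deaminase screen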
APOBEC3G inh: inhibitors of human APOBEC3G DNA deaminase. Q9HC16. recombinant A3G, ssDNA deamination FAM/TAMRA fluorescence. inhibition, % at 20 µM. 330,000 compounds, 0.28% hits. AID 493012;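 active = inhibition of at least 40% at 20 µM, with no more than 30% in the related APOBEC3A deaminase screen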
Target sequence (Q9HC16 whole entry, looked up): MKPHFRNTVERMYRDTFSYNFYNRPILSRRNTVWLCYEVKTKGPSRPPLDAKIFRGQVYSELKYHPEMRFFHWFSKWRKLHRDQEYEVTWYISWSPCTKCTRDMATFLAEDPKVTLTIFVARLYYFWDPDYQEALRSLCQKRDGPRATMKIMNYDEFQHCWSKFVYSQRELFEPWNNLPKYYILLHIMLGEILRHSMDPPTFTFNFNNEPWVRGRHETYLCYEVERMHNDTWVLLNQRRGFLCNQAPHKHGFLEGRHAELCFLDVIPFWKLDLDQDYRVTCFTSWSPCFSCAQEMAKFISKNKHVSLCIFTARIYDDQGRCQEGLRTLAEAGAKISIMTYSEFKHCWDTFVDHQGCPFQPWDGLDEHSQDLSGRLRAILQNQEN
Yeast superoxide: lowers age-related superoxide in aged yeast cells; superoxide response (% of plate mean), % at 10 µM; 330,000 compounds, 0.18% hits; S. cerevisiae aged cells, superoxide DHE fluorescence; active compounds read low; AID 2690;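 active = superoxide response under a set limit, about three screen SD below normal, cut at about 65% in these data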;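 note: yeast aged for seven days with compound at 30 °C before DHE staining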
ALR inh: blocks human ALR sulfhydryl oxidase activity; 290,000 compounds, 3.8% hits; AID 485317; purified ALR, DTT oxidation, H2O2 HRP-luminol luminescence; P55789; inhibition, % (concentration not given with the values);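 active = mean replicate inhibition above about 79%, with every replicate also reaching it, limit read from the data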
Target sequence (P55789 whole entry, looked up): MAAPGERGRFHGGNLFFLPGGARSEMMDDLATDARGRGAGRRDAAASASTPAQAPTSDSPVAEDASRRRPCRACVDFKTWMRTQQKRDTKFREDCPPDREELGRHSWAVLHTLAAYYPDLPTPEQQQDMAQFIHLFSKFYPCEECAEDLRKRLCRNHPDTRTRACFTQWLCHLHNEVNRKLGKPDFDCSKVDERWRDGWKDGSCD
APOBEC3A confirm: APOBEC3A (human) deaminase inhibition, confirmed; shares compounds with A3A deaminase; recombinant A3A, ssDNA deaminase UDG fluorescence assay; inhibition, % at 20 µM; 1,400 compounds, 63% hits; AID 493151;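 active = inhibition reaching a set limit, 80% of the first screen's cutoff, at 20 µM in any replicate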
UDG A3A counter: counter-screen for APOBEC3A inhibitors: UDG. shares compounds with A3A deaminase. UDG counterscreen, FAM/TAMRA uracil oligo fluorescence. inhibition, % at 20 µM. 1,000 tested, under 10 active. AID 504714; call rule not given here
Each line names hits and unclear results; the compound was inactive in the other large screens (follow-up assays come after a bar, where shown); ! = repeats disagree.

CC(=O)c1cc(CC=C(C)C)c(O)c(CC=C(C)C)c1O	none (no result: ALR inh)
COC(=O)c1cc(C(=O)OCC(=O)N2c3ccccc3NC(=O)C2(C)C)cc([N+](=O)[O-])c1	A3A deaminase 96.9 | APOBEC3A confirm inactive | UDG A3A counter inactive
CN(C)S(=O)(=O)c1ccc(C(=O)Nc2ccc(Cl)cc2)cc1	none
CCC(Sc1nnnn1C)C(=O)Nc1ccc(C(C)=O)cc1 (stereo not given)	A3A deaminase 40 | APOBEC3A confirm inactive
CCCCN(C(=O)c1c(CC)noc1C)c1c(N)n(CCCC)c(=O)[nH]c1=O	A3A deaminase 44 (no result: PfM18AAP inh) | APOBEC3A confirm inactive | UDG A3A counter inactive
O=C(Nc1nccs1)C1CCCN1S(=O)(=O)c1ccc(Cl)cc1 (stereo not given)	none
COc1ccc(CN(C(=O)c2ccco2)C2CCS(=O)(=O)C2)cc1 (stereo not given)	A3A deaminase 72 | APOBEC3A confirm inactive | UDG A3A counter inactive
CN1CCN(S(=O)(=O)c2cccc(C(=O)N3CCN(c4ccccc4F)CC3)c2)CC1	A3A deaminase 44 (no result: PfM18AAP inh) | APOBEC3A confirm 45 | UDG A3A counter inactive
CC1=CC(C)(C)N2C(=O)C3(C(C#N)=C(N)OC4=C3C(=O)CC(C)(C)C4)c3c(C)c(C)cc1c32 (stereo not given)	none
CC1=NOC(=O)/C1=C\c1ccc(-c2ccc(Br)cc2C(=O)O)o1	A3A deaminase 53, ALR inh 89 | APOBEC3A confirm active | UDG A3A counter inactive
CCN(CC(=O)Nc1c(F)cccc1F)C(=O)c1cccc(-n2cccc2)c1	A3A deaminase 75 (no result: PfM18AAP inh) | APOBEC3A confirm 55 | UDG A3A counter inactive
CCn1cnc2cc(NCc3cccs3)ccc21	ALR inh inconclusive
C=CCN(C(=O)CCC(=O)Nc1cc(C)on1)C(C(=O)NC1CCCC1)c1ccc(Cl)cc1 (stereo not given)	none (no result: ALR inh)
CCCCc1c(CCC)c(=N)c2ccccc2n1C	A3A deaminase 42 | APOBEC3A confirm 83 | UDG A3A counter inactive
O=C(c1ccc(=O)oc1)N1CCCc2ccccc21	A3A deaminase 71, ALR inh 89 | APOBEC3A confirm 60
O=C(Nc1ccc(-c2cn3ccsc3n2)cc1)C1CC1	A3A deaminase 77 | APOBEC3A confirm inactive | UDG A3A counter inactive
CCN1/C(=C2\SC(=S)N(Cc3ccccc3)C2=O)Sc2ccccc21	none (no result: ALR inh)
COc1ccc(/C=C2\C(=O)NCC(=O)N2C)cc1	A3A deaminase 51.5 (no result: ALR inh) | APOBEC3A confirm 74.8 | UDG A3A counter inactive
CN(CC(=O)Nc1cccc(F)c1)C(=O)c1ccc2c(c1)OCCO2	A3A deaminase 40 (no result: PfM18AAP inh) | APOBEC3A confirm inactive
CCN1CCN(c2ccc(S(=O)(=O)N3CCOCC3)cc2NC(=O)/C=C/c2ccc([N+](=O)[O-])cc2)CC1	A3A deaminase 43 (no result: PfM18AAP inh) | APOBEC3A confirm 48 | UDG A3A counter inactive
O=C(CSc1nnnn1-c1ccccc1)Nc1ccc(N2CCOCC2)c(Cl)c1	A3A deaminase 64 | APOBEC3A confirm 55 | UDG A3A counter inactive
O=C1CC(c2ccccc2Br)c2cc3c(cc2N1)CCC3 (stereo not given)	none (no result: NRP1-CendR mod)
COc1ccc(NS(=O)(=O)c2ccc3c(c2)[C@H]2C=CC[C@H]2[C@@H](c2ccc(C(=O)O)cc2)N3)cc1	A3A deaminase 48.7 | APOBEC3A confirm 29.3 | UDG A3A counter inactive
COc1ccc2cc(C(=O)N3CCCC(Nc4ccc(F)cc4)C3)n(C)c2c1 (stereo not given)	none
CC(C)Oc1ccc(OCCSc2nc3ccccc3n2CC(=O)O)cc1	A3A deaminase 70 | APOBEC3A confirm inactive
CN(/N=C/c1ccc(Cl)cc1Cl)c1ncc(Cl)cc1C(F)(F)F	none
CCCN(CC(=O)Nc1cc(Cl)ccc1Cl)C(=O)/C=C/c1ccco1	A3A deaminase 77.4 | APOBEC3A confirm inactive | UDG A3A counter inactive
Cc1ccc(C(=O)Nc2ccc(Cc3ccncc3)cc2)cc1[N+](=O)[O-]	none
Cc1cc(C(=O)NCc2ccc(C(=O)O)o2)c(C)o1	A3A deaminase 47 | APOBEC3A confirm 48 | UDG A3A counter inactive
CCN(CC)C(=O)c1ccc(-c2nnc(Nc3ccc(O)cc3)c3ccccc23)cc1	none
CC(O)/C=C/c1cccc[n+]1C (stereo not given)	A3A deaminase 60 | APOBEC3A confirm 80 | UDG A3A counter inactive
CCCC(=O)N1CCCC1(C)C(=O)NCc1c(F)ccc(C)c1F (stereo not given)	none (no result: PfM18AAP inh, A3A deaminase, APOBEC3G inh, Yeast superoxide, ALR inh)
CCN1CCN(c2ccc(S(=O)(=O)N3CCCCC3)cc2NC(=O)c2ccc(F)cc2)CC1	none (no result: ALR inh)
COc1cc(NC(=O)c2noc3c2CCC3)c(OC)cc1Cl	A3A deaminase 48.5 | APOBEC3A confirm 55.0 | UDG A3A counter inactive
CC[N+]1=CN(c2ccccc2)C(C)=CC1(C)C	A3A deaminase 61 | APOBEC3A confirm inactive
Cc1ccc(Cn2ccc(C3CC3)n2)cc1	none (no result: ALR inh)
CN(C)c1ccc(N=Nc2ccc(C(=O)O)cc2)cc1	A3A deaminase 64 | APOBEC3A confirm 54 | UDG A3A counter inactive
CCN1CCN(c2ccc(S(=O)(=O)N3CCOCC3)cc2NC(=O)c2ccc(C(F)(F)F)cc2)CC1	A3A deaminase 60 (no result: PfM18AAP inh) | APOBEC3A confirm inactive
COc1ccc(C(=O)NNC(=O)c2snnc2C)cc1	none
Cc1ccccc1CN1C(=O)Nc2ccccc2C(=O)N1C(C)(C)C	none
CC(C)NC(=O)c1onc(CSc2ccc(F)cc2)c1C(=O)O	none (no result: Yeast superoxide)
Cc1cc(/C=C(/C#N)c2nc3ccccc3[nH]2)c(C)n1-c1cc(C(=O)O)cc(C(=O)O)c1	A3A deaminase 48.9 (no result: Yeast superoxide, ALR inh) | APOBEC3A confirm 41.1 | UDG A3A counter inactive
COc1ccc(CC(=O)Nc2cccc(S(=O)(=O)N3CCCC3)c2)cc1OC	none (no result: PfM18AAP inh)
CC(=O)Nc1ccc(S(=O)(=O)/N=C2/NC(=O)/C(=C\c3ccco3)S2)cc1	A3A deaminase 60, ALR inh 99 | APOBEC3A confirm 32 | UDG A3A counter inactive
Nc1nnc(-c2cn(-c3ccccc3)nc2-c2ccc(Cl)cc2)o1	none
CCC[N+]1(CC#CC2(O)CCCCC2)CCOCC1	A3A deaminase 74 | APOBEC3A confirm 82 | UDG A3A counter inactive
Cc1nn(-c2ccc(C(=O)OC(C)C)cc2)c(C)c1[N+](=O)[O-]	none
COC1OC(COCc2ccccc2)C(N)C(OCc2ccccc2)C1OCc1ccccc1 (stereo not given)	none (no result: PfM18AAP inh, A3A deaminase, APOBEC3G inh, Yeast superoxide, ALR inh)
CC1(C)CC(CCNS(=O)(=O)c2ccccc2)(c2ccccc2)CCO1 (stereo not given)	none
CCN(CC)c1ccc(NC(=O)c2ccccc2F)cc1S(=O)(=O)Nc1ccccc1OC	none
Cc1ccc(C)c(OCCC(=O)OCC(=O)N2c3ccccc3NC(=O)C2(C)C)c1	A3A deaminase 51.9 (no result: PfM18AAP inh) | APOBEC3A confirm 55.5 | UDG A3A counter inactive
O=C(Cn1ncc2c3ccccc3n(Cc3ccccc3F)c2c1=O)NCCCN1CCCC1=O	none
O=C(CSc1nc2ccccc2[nH]1)Nc1ccc2c(c1)CCC2	none
CCCC[n+]1ccn(-c2nc3c([N+](=O)[O-])cccc3n2C)c1	A3A deaminase 68 | APOBEC3A confirm 78
